Laboratory results taken from the supplement of paper PMC12340641.
Where a name gives a salt, the structure may show the parent alone.

What was measured:
[1] = target: IKZF1 (dCK*-IKZF1 fusion in HEK293FT) (UniProt Q13422); assay: inhibition of IKZF1 HTRF signal (DMSO = 0%, pomalidomide 10 uM = 100%); higher = lower IKZF1 protein level; conditions: compound concentration: 5 uM, overnight (~20 h)
Outline: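 For percent inhibition of IKZF1 signal, each plate was normalised to vehicle and to a reference degrader. Cells were HEK293FT stably expressing an IKZF1 fusion, plated at 2000/well in 384-well format and treated overnight at 37 °C with 5 μM compound, one well each. Lysates were probed overnight with a commercial HTRF total-IKZF1 antibody kit, with the 665/620 nm ratio background-subtracted and vehicle and degrader fixed at 0% and 100%.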

HEK293FT dCK*-only = assay: relative growth in counter assay (no AraC = 100%, AraC + DMSO = 0%); higher = more growth rescue independent of IKZF1; conditions: compound concentration: 5 uM; AraC concentration: 0.3 uM; overnight pretreatment + 4 days AraC
Outline: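 HEK293FT cells carrying only an engineered kinase construct were plated at 300 per well (384-well) and given 5 μM compound 2 h later. Following overnight at 37 °C, a nucleoside suicide substrate (0.3 μM) plus medium was added for 4 days. Hoechst 33342-stained nuclei were imaged and counted on day 5, with 100% assigned to wells without suicide substrate and 0% to substrate plus vehicle on each plate.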

HEK293FT dCK*-IKZF1 = assay: relative growth recovery (pomalidomide 10 uM = 100%, DMSO = 0%); higher = more growth rescue (IKZF1 fusion degradation); conditions: compound concentration: 5 uM; AraC concentration: 0.3 uM; overnight pretreatment + 4 days AraC
Outline: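 Means of duplicates from different days are given for growth recovery, normalised per plate against a reference degrader and vehicle. The reference degrader set the 100% level and vehicle the 0% level. HEK293FT cells stably expressing a deoxycytidine kinase–IKZF1 fusion (300/well, 384-well) received 5 μM compound 2 h after seeding and, after overnight at 37 °C, 0.3 μM of a nucleoside suicide substrate plus medium for 4 days. Nuclei stained with Hoechst 33342 were then counted by whole-well imaging on day 5.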

IKZF1 (dCK*-IKZF1 fusion in HEK293FT), sequence (Q13422 whole entry, looked up, the tested form may be a part): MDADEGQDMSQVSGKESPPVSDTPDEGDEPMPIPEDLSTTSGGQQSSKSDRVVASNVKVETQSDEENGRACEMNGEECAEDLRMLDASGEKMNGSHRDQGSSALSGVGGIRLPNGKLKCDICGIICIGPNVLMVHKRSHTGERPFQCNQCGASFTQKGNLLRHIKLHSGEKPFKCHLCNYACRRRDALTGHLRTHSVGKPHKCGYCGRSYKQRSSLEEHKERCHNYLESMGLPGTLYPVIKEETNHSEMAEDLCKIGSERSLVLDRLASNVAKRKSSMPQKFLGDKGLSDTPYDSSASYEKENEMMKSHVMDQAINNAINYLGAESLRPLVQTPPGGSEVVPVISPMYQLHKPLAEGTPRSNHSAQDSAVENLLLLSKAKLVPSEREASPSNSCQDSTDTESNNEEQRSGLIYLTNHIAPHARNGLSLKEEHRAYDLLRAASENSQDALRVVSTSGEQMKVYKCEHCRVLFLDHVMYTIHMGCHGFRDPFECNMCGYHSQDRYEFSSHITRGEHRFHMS

SMILES	inhibition of IKZF1 HTRF signal [1] [%]	relative growth in counter assay (HEK293FT dCK*-only) [%]	relative growth recovery (HEK293FT dCK*-IKZF1) [%]
N#Cc1ccc(O[C@H]2CC[C@H](NC(=O)c3ccc(N4CCC(CN5CCN(c6cc7c(cc6F)C(=O)N(C6CCC(=O)NC6=O)C7=O)CC5)CC4)nn3)CC2)cc1Cl (stereo partly specified)	-5.24	6.3	-0.69
O=C(O)c1cc(N=Nc2ccc(O)c(C(=O)O)c2)ccc1O [Olsalazine Na]	-197	1.54	-1.08
O=c1oc2c(O)c(O)cc3c(=O)oc4c(O)c(O)cc1c4c23	5.6	-6.38	-3
O=C1C=Cc2cc(Br)ccc2C1=O [bonaphthone]	23	1.29	-2.85
O=C(Nc1ccc(S(=O)(=O)Nc2nccs2)cc1)C(c1ccccc1)c1ccccc1	-31.6	-2.35	-3.39
NC(=O)C(c1ccccc1)(c1ccc(F)cc1)c1ccc(F)cc1 [Senicapoc]	-28.5	2.14	-0.855
O=C(O)c1cc(/N=N/c2ccc(O)c(C(=O)O)c2)ccc1O	-32.5	-4.73	3.38
Cc1cc(Nc2ncc(Cl)c(Nc3ccccc3S(=O)(=O)C(C)C)n2)c(OC(C)C)cc1C1CCN(CCOCCOCCNC(=O)CNc2cccc3c2C(=O)N(C2CCC(=O)NC2=O)C3=O)CC1 (stereo unspecified)	66.9	9.17	62.7
CCCSc1ccc2[nH]c(NC(=O)OC)nc2c1	-15.2	-32.2	-11.2
CCCCCCCCCCCCC[N+](C)(C)Cc1ccccc1	7.81	-14.8	-5.53
O=S(=O)(O)CCCS(=O)(=O)O	17.9	1.16	-1.31
Cc1ccc(S(=O)(=O)c2ccc([N+](=O)[O-])o2)cc1	-48.9	-34	-12.9
CC(C)(C#N)c1ccc(N2C(=O)OCc3cnc4ccc(-c5cnc6ccccc6c5)cc4c32)cc1	17.1	3.56	-2.14
O=C(CCCCCCC(O)=NO)Nc1ccccc1 [Vorinostat]	-44.5	-31.4	-10.3
COCCOC(=O)C1=C(C)NC(C)=C(C(=O)OC(C)C)C1c1cccc([N+](=O)[O-])c1 (stereo unspecified)	-29.4	-11.4	6.1
CC(=O)[C@]1(O)Cc2c(O)c3c(c(O)c2[C@@H](O[C@H]2C[C@H](N)[C@H](O)[C@H](C)O2)C1)C(=O)c1ccccc1C3=O [Idarubicin HCl]	11.7	-34.2	-13

SMILES	inhibition of IKZF1 HTRF signal [1] [%]	relative growth in counter assay (HEK293FT dCK*-only) [%]	relative growth recovery (HEK293FT dCK*-IKZF1) [%]
Oc1c(Cl)cc(Cl)cc1Sc1cc(Cl)cc(Cl)c1O	7.52	-3.52	-1.73
COc1cc(NS(C)(=O)=O)ccc1Nc1c2ccccc2nc2ccccc12	-14.1	-35.1	-13.2
C[C@@H]1CC(=O)NN=C1c1ccc(NN=C(C#N)C#N)cc1	-27.1	11.2	-2.62
CCS(=O)(=O)N(C)[C@@H]1c2cc(C#N)ccc2OC(C)(C)[C@H]1O.CCS(=O)(=O)N(C)[C@H]1c2cc(C#N)ccc2OC(C)(C)[C@@H]1O (racemic) [chromanol-(+/-)]	-29.6	1.25	0.645
CC[N+](CC)(CC)CC(=O)Nc1c(C)cccc1C	-32.9	-2.01	-0.165
C/C=C(/C(=C/C)c1ccc(O)cc1)c1ccc(O)cc1 [dienestrol]	-24	-2.14	-1.6
COc1ccc(CN2C(=O)C(=O)c3cc(OC(F)(F)F)ccc32)cc1	-14.2	-33.6	-11.5
Nc1ncn([C@@H]2O[C@H](CO)[C@@H](O)[C@H]2O)c(=O)n1	-45.6	-13.2	-5.21
O=C(Nc1cc(C(F)(F)F)ccc1O)Nc1cc(C(F)(F)F)ccc1O	-27.7	-5.68	-1.77
CNC[C@H](O)c1ccc(O)c(O)c1 [Epinephrine (L-(-)-Epinephrine-(+)-Bitartrate)]	-25.3	-10.5	-3.19
CC(C)(C)CC(C)(C)c1ccc(O)c(Cc2ccc(Cl)cc2Cl)c1	115	-6.45	-7.76
Nc1cc(N2CCCCC2)nc(N)[n+]1[O-]	-27.1	-5.79	-0.55
COC(=O)Nc1nc2cc(SC(C)C)ccc2[nH]1 [methiazole]	36.1	-32.7	-10.8
CN(C)C1CCN(C(=O)c2ccc(NC(=O)Nc3ccc(-c4nc(N5CCOCC5)nc(N5CCOCC5)n4)cc3)cc2)CC1	27.3	-6.76	-0.95
COc1ccc2nc3cc(Cl)ccc3c(Nc3cc(CN4CCCC4)c(O)c(CN4CCCC4)c3)c2n1	-32.1	-29.1	-10.1
O=C1OCCN1/N=C/c1ccc([N+](=O)[O-])o1	-32.5	-3.23	-3.37
